This is an account of results in paper PMC5540273 (PLoS ONE, 2017).

SMILES strings stand for the structures.

Holding throughout (settings): concentration: 1 μM, replicates: in singlicate; n = 1
The subject of experiment [1] is RIOK1.
Experiment [2] relates to RIOK2.
In experiment [3] the test system is RIOK3.
The subject of experiment [4] is RIPK1.
Experiment [5] concerns RIPK2.
Experiment [6] relates to RIPK4.
Experiment [7] deals with RIPK5.
The subject of experiment [8] is ROCK1.
For experiment [9], the system named is ROCK2.
The subject of experiment [10] is ROS1.
Experiment [11] relates to RPS6KA4(Kin.Dom.1-N-terminal).
Experiment [12] relates to RPS6KA4(Kin.Dom.2-C-terminal).
Experiment [13] deals with RPS6KA5(Kin.Dom.1-N-terminal).
Experiment [14] deals with RPS6KA5(Kin.Dom.2-C-terminal).
Experiment [15] relates to T1, RSK1(Kin.Dom.1-N-terminal).
T1 construct: gene RPS6KA1

Experiment [16] concerns T2, RSK1(Kin.Dom.2-C-terminal).
T2 construct: gene RPS6KA1

The subject of experiment [17] is T3, RSK2(Kin.Dom.1-N-terminal).
T3 construct: gene RPS6KA3

Experiment [18] deals with T4, RSK2(Kin.Dom.2-C-terminal).
T4 construct: gene RPS6KA3

Experiment [19] concerns T5, RSK3(Kin.Dom.1-N-terminal).
T5 construct: gene RPS6KA2

Experiment [20] relates to T6, RSK3(Kin.Dom.2-C-terminal).
T6 construct: gene RPS6KA2
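Note: KINOMEscan kinase panel screen.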

For the molecule `O=C(Nc1n[nH]c2nc(-c3ccc(O)cc3)ccc12)C1CC1` [SB-710363], the “%Inh” value in experiment [1] is 47%; in experiment [2] it was 0%; in experiment [3], 46%; in experiment [4], 2%; in experiment [5], 0%; in [6], 39%. Further, the “%Inh” value in [7] was found to be 0%; in [8], 0%; in experiment [9], 0%; in [10], 0%; in [11], 8%; in [12], 99.5%. The “%Inh” value in experiment [13] is 0%; in [14] it was 53%; in experiment [15], 14%; in experiment [16], 64%; in experiment [17], 52%; in experiment [18], 0%. In addition, the “%Inh” value in [19] came to 12%; in experiment [20], 0%.
Take `c1ccc(-c2cnc3nccnn23)cc1` [AH20685]: the “%Inh” value in experiment [1], in experiment [2], in experiment [3], in [4], in experiment [5] and in [6] was 0% in each case. Besides, the “%Inh” value in experiment [7], in experiment [8], in [9], in experiment [10], in experiment [11] and in [12] was 0% in each case. For the same molecule, the “%Inh” value is given as 9% in experiment [13]; 0% in experiment [14]; 0% in [15]; 0% in [16]; 0% in experiment [17]; 0% in experiment [18]. Besides, the “%Inh” value in experiment [19] and in experiment [20] was 0% each time.
Turning to `O=C(NC1CCN(c2ccnc(Nc3ccc(F)cc3)n2)C1)c1cc2ccccc2s1` (centres unmarked) [GSK1379716], the “%Inh” value in experiment [1] is on record as 27%; in experiment [2], 0%; in experiment [3], 33%; in experiment [4] it was 0%; in experiment [5] it was 9%; in [6], 3%. For the same molecule, the “%Inh” value in experiment [7] stood at 13%; in experiment [8], 39%; in experiment [9] it was 29%; in experiment [10] it was 36%; in [11], 17%; in experiment [12] it was 0%. Also, the “%Inh” value in experiment [13] is recorded as 29%; in experiment [14], 0%; in experiment [15], 22%; in experiment [16], 13%; in experiment [17], 4%; in experiment [18] it was 0%. Also, the figures for the “%Inh” value in experiment [19] and in experiment [20] were 20% and 4%, respectively.
Consider `Nc1n[nH]c2cnc(-c3ccccc3)cc12` [SB-642124], for which the “%Inh” value turned out to be 31% in experiment [1]; 20% in [2]; 100% in experiment [3]; 30% in [4]; 29% in experiment [5]; 25% in experiment [6]. Also, the “%Inh” value in experiment [7] worked out at 0%; in [8], 40%; in [9], 18%; in experiment [10], 0%; in experiment [11], 0%; in experiment [12], 71%. In addition, the “%Inh” value in experiment [13] was determined as 12%; in experiment [14], 44%; in experiment [15], 23%; in [16], 0%; in [17], 22%; in experiment [18] it was 23%. The results for the “%Inh” value in [19] and in experiment [20] were 18% and 3%, respectively.
Turning to `CSc1cccc2c(-c3ccncn3)c(-c3ccc(F)cc3)nn12` [GW514786], the “%Inh” value in experiment [1] came out at 45%; in experiment [2], 0%; in [3] it was 21%; in experiment [4], 0%; in experiment [5], 43%; in experiment [6], 0%. Moreover, the “%Inh” value in experiment [7] was 19%; in experiment [8], 13%; in experiment [9] it was 19%; in [10], 0%; in experiment [11], 28%; in experiment [12], 0%. Also, the “%Inh” value was found to be 3% in experiment [13]; 7% in experiment [14]; 5% in experiment [15]; 38% in experiment [16]; 0% in experiment [17]; 11% in experiment [18]. Besides, the entries for the “%Inh” value in experiment [19] and in experiment [20] were 11% and 0%, respectively.
For the molecule `COc1cc(Nc2nccc(-c3c(-c4cccc(NC(=O)c5c(F)cccc5F)c4)nn4ccccc34)n2)cc(OC)c1OC` [GSK323521], the “%Inh” value in experiment [1] is recorded as 34%; in [2], 14%; in experiment [3] it was 0%; in experiment [4] it was 93.9%; in experiment [5], 79%; in experiment [6], 0%. Moreover, the “%Inh” value in [7] is given as 67%; in [8], 0%; in experiment [9], 6%; in [10] it was 0%; in [11] it was 25%; in experiment [12] it was 0%. Moreover, the “%Inh” value in experiment [13] is given as 27%; in experiment [14] it was 0%; in experiment [15], 5%; in experiment [16], 14%; in experiment [17], 32%; in [18], 47%. Also, the “%Inh” value in experiment [19] turned out to be 25%; in [20] it was 9%.
Take `Cc1ccc(S(=O)(=O)Nc2ccc(Nc3nccc(Nc4cccc5[nH]ncc45)n3)cc2)cc1` [GSK581271]: the “%Inh” value was found to be 78% in [1]; 40% in experiment [2]; 34% in [3]; 5% in experiment [4]; 69% in experiment [5]; 0% in experiment [6]. Further, the “%Inh” value is 0% in [7]; 0% in experiment [8]; 8% in experiment [9]; 25% in experiment [10]; 0% in [11]; 0% in [12]. Further, the “%Inh” value in experiment [13] is 0%; in experiment [14] it was 0%; in experiment [15], 1%; in [16] it was 14%; in experiment [17] it was 15%; in [18], 0%. Further, the “%Inh” value came to 5% in [19] and 0% in experiment [20].
Regarding `Cl.Cl.NCC(NCc1ccc(-c2ccnc3[nH]ccc23)s1)c1ccccc1` (centres unmarked) [GSK1321565], the “%Inh” value in experiment [1] stood at 100%; in experiment [2] it was 44%; in [3], 98.4%; in experiment [4], 2%; in experiment [5], 0%; in experiment [6], 47%. The “%Inh” value in [7] was found to be 0%; in experiment [8], 100%; in experiment [9], 99.4%; in experiment [10], 60%; in [11], 16%; in [12] it was 57%. For the same molecule, the “%Inh” value was 32% in experiment [13]; 53% in experiment [14]; 25% in experiment [15]; 0% in [16]; 36% in experiment [17]; 0% in [18]. The results for the “%Inh” value in [19] and in [20] were 39% and 14%, respectively.
As for `Cc1ccc(C(=O)Nc2ccc(Nc3ccnc4cc(-c5nccs5)ccc34)cc2O)cc1.Cl` [GW494702], the “%Inh” value in experiment [1] is 27%; in experiment [2], 7%; in experiment [3], 0%; in [4], 0%; in [5] it was 49%; in [6], 13%. The “%Inh” value in experiment [7] worked out at 0%; in experiment [8], 18%; in experiment [9], 12%; in experiment [10] it was 0%; in [11], 0%; in [12], 0%. Also, the “%Inh” value in [13] is 0%; in experiment [14], 0%; in [15] it was 0%; in experiment [16], 0%; in experiment [17], 0%; in experiment [18], 30%. In addition, the entries for the “%Inh” value in [19] and in experiment [20] were 11% and 0%, respectively.
Turning to `O=C(Nc1n[nH]c2cc(-c3ccoc3)ccc12)C1CC1` [SB-738481], the “%Inh” value in experiment [1] was determined as 68%; in experiment [2], 5%; in experiment [3], 0%; in experiment [4], 28%; in experiment [5], 0%; in experiment [6], 17%. Further, the “%Inh” value in [7] is on record as 3%; in experiment [8], 0%; in [9], 0%; in [10] it was 9%; in experiment [11], 0%; in [12], 11%. The “%Inh” value is recorded as 0% in experiment [13]; 0% in experiment [14]; 12% in experiment [15]; 0% in experiment [16]; 1% in [17]; 0% in experiment [18]. The “%Inh” value in experiment [19] was 0%; in [20], 2%.
